Paper PMC5540273 (PLoS ONE, 2017)

Test system: CDK8
Conditions: concentration: 1 μM, replicates: in singlicate; n = 1
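Note: KINOMEscan kinase panel screen.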

Row | Compound | %Inh
1 | Cl.Cl.NCC(C(=O)Nc1cc(Br)c(-c2ccnc3[nH]ccc23)s1)c1ccccc1 (centres unmarked) [GSK1269851] | 0%
2 | Cl.c1ccc(-c2ccc3c(Nc4ccc5[nH]ncc5c4)ccnc3c2)nc1 [GW440137] | 26%
3 | NCCCC(NC(=O)c1cc(Br)c(-c2ccnc3[nH]ccc23)s1)c1ccccc1.O=C(O)C(F)(F)F.O=C(O)C(F)(F)F (centres unmarked) [GSK1287544] | 27%
4 | Cl.Cl.NCC(NCc1ccc(-c2ccnc3[nH]ccc23)s1)c1ccccc1 (centres unmarked) [GSK1321565] | 39%
5 | Cc1ccc(S(=O)(=O)Nc2ccc(Nc3nccc(Nc4cccc5[nH]ncc45)n3)cc2)cc1 [GSK581271] | 13%
6 | O=C(Nc1cccc(Oc2ccc3nc(NC(=O)C4CC4)cn3n2)c1)c1ccccc1C(F)(F)F | 26%
7 | COc1cccc(NC(=O)NC2CCN(c3ccnc(Nc4cc(OC)c(OC)c(OC)c4)n3)C2)c1 (centres unmarked) [GSK1379763] | 39%
8 | Cl.Cl.NCC(NC(=O)c1cc(-c2ccccc2)c(-c2ccnc3[nH]ccc23)s1)c1ccccc1 (centres unmarked) [GSK1321561] | 30%
9 | Cc1cccc(NC(=O)Nc2ccc(Oc3ncnc4ccn(C)c34)cc2)c1 | 72%
10 | COc1cc(Nc2nccc(-c3c(-c4cccc(NC(=O)c5c(F)cccc5F)c4)nn4ncccc34)n2)cc(OC)c1OC [GSK327238] | 4%
11 | COc1cc(Nc2nccc(N3CCC(NC(=O)Nc4cccc(C(C)=O)c4)C3)n2)cc(OC)c1OC (centres unmarked) [GSK1379753] | 27%
